SW480 rereplic: induces DNA re-replication in SW480 colon adenocarcinoma cells; Potency, µM (highest dose often 46.1 µM), for the others: at the highest dose re-replication activation, actives largely listed as activators; 1.8% of 340,000 active; SW480 DNA re-replication, Hoechst DNA content imaging, 48 h; note: potency is the fitted concentration of half-maximal effect; % of control where 0% means no effect; nearly all actives have a fitted effect of over 55% in size
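Hoechst fluorescence of nuclei (405 nm excitation, 500-530 nm emission) measured by plate-scanning imager after 48 hr compound exposure at 37 C; re-replication scored as increased number of nuclei with elevated intensity.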
VP16 counter: inhibits Gal4-VP16 luciferase reporter, ROR gamma counter-screen | Drosophila S2 Gal4-VP16 UAS-luciferase, luminescence, 20 h | AID 2546 | 3.5% of 310,000 active | Potency, µM (series often up to 53.6 µM), inactives show at the highest dose activity, negative = inhibition, most hits filed as inhibitors;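 note: Gal4-VP16 expression switched on by copper sulfate through the metallothionein promoter; potency is the fitted concentration of half-maximal effect; % is set by controls: 0 for no effect and ±100 for the full control effect; nearly all actives have a fitted effect of over 50% in size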
RORgamma inh: inhibitors of mouse ROR gamma transcriptional activity; Potency, µM (top dose mostly 53.6 µM), without a hit: at the highest dose activity change, negative = inhibition, most hits filed as inhibitors; Drosophila S2 Gal4-RORgamma UAS-luciferase reporter, 20 h; AID 2551; P51450; 5.4% of 310,000 active; note: potency is the fitted concentration of half-maximal effect; % is set by controls: 0 for no effect and ±100 for the full control effect; nearly all actives have a fitted effect of over 60% in size
Target sequence (P51450 whole entry, looked up, the tested form may be a part): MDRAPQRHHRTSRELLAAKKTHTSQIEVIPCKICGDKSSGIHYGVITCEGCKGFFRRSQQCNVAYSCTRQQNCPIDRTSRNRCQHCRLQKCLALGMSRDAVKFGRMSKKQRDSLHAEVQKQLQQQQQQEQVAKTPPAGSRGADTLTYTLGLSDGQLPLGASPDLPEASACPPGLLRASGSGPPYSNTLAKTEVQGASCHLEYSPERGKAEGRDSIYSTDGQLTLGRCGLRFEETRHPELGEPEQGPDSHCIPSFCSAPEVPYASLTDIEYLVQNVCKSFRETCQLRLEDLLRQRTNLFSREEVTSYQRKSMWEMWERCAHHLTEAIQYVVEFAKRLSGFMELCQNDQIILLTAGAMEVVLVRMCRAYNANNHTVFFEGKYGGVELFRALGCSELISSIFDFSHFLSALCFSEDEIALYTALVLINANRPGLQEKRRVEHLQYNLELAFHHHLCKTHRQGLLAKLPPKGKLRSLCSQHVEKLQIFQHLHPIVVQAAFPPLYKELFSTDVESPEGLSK
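Drosophila S2 cells stably expressing Gal4-DBD/mouse RORγ fusion under metallothionein promoter plus UAS-luciferase; compound 1 h, then 700 uM CuSO4 induction for 20 h at ambient temperature; inhibition read as reduced luminescence.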
IL1B secr inh: inflammasome signaling inhibition, IL-1 beta readout. THP-1 LPS/ATP IL-1B secretion, AlphaLISA, 16 h; hits give low values. activity change, % at 57.5 µM. 4.7% of 360,000 active; in the data active = activity change below about -50%; inconclusive = mostly about -30% to -49%; note: % is set by controls: 0 for no effect and ±100 for the full control effect
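Secreted IL-1B measured by AlphaLISA bead assay after 16 h compound exposure of THP-1 cells; compounds (final up to 57.5 uM) added 1 h before LPS (250 ng/mL) and ATP (1.25 mM) stimulation; lower signal means less secretion.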
MCF10A rerep: DNA re-replication induction in MCF 10a cells; Potency, µM (titrated, usually from 46.1 µM), inactives show at the highest dose activity, positive = re-replication, usual class: activators; 2.9% of 350,000 active; AID 624296; MCF 10A DNA re-replication, Hoechst nuclear intensity, 48 h; note: potency is the fitted concentration of half-maximal effect; % of control where 0% means no effect; nearly all actives have a fitted effect of over 50% in size
Starred values were filed as active, the others as inactive; ? = inconclusive; nt = not tested or not shown; ! = a repeat was not active; [ ] = another dose, or the depositor's remark. Shown are actives, neighbours in structure and some others; about 11% of the full set was active somewhere. Unless noted, calls come from the whole dose curve; as a rule, active = well fitted curve in the direction sought with a large enough effect; inconclusive = small, poorly fitted or top-dose-only effect, or another doubt; inactive = no such curve, though single readings can be large; an effect the other way counts as inactive or inconclusive.

SMILES	SW480 rereplic	VP16 counter	RORgamma inh	IL1B secr inh	MCF10A rerep
COc1ccc(NC(=O)CN2CCC(C(=O)c3ccc(C)cc3)CC2)c(OC)c1	-43.9%	-3.8%	?	12.9	?
Cc1ccc(NCCN(C)C)c2c(=O)c3cc(O)ccc3sc12	?	nt	nt	-102.2*	8.0%
COc1ccc(/C=N/NC(=O)c2cccc([N+](=O)[O-])c2)c2ccccc12	11.9%	?	?	36.8	?
CNc1ccc(-c2ccccc2CO)cn1	nt	nt	nt	-2.8	nt
C=CC[n+]1c(-c2ccc(OC)c(OC)c2)csc1NNC(=O)Nc1ccccc1	-2.2%	?	10µM*	-74.6*	15.5%
COc1ccc(/C=C2\C(=O)OCc3cc(OC)c(OC)cc32)cc1OC	-1.0%	-1.4%	-3.0%	-51.1*	?
COC(=O)CC1C(=O)NCCN1C(=S)NC(=O)CCc1ccccc1 (centres undefined)	5.7%	-19.1%	-10.6%	25.4	-1.3%
COc1cc([N+](=O)[O-])cc(/C=N/NC(=O)c2cc(C)nc3ccccc23)c1O	?	12.6µM*	5.62µM*	51.7	?
CCOC(=O)c1cc2c(OC)c(OC)ccc2c2[nH]cc(C#N)c(=O)c12	nt	nt	nt	-8.1	nt
Cc1ccc(S(=O)(=O)N(C)c2ccc(C(=O)N3CCc4ccccc4C3)cc2)cc1	0.0%	2.3%	-0.9%	-62.0*	10.8%
Clc1ccc(-c2c[n+](Cc3ccc(Br)cc3)c3n2CCCCC3)cc1	2.7%	11.2µM*	?	-62.0*	13.9%
O=C(NCc1ccc(OC(F)(F)F)cc1)C1CC(c2cccc(F)c2)=NO1 (centres undefined)	1.2%	1.3%	0.4%	41.9	?
O=C(NC(=S)Nc1ccc(N2CCOCC2)cc1)c1cccc([N+](=O)[O-])c1	-0.9%	2.82µM*	2.24µM*	27.2	4.0%
CCc1cc([N+](=O)[O-])cc(CC)c1N	-0.6%	-0.5%	42.1%	-8.8	-0.7%
C#C[C@]1(O)CC[C@H]2[C@@H]3CCc4cc(OC5CCCC5)ccc4[C@H]3CC[C@@]21C	?	-11.7%	-10.5%[10 µM]	0.0	13.3µM*!
CCn1c2ccccc2c2cc(NC(=O)COc3ccccc3OC)ccc21	14.6µM*	-25.7%	?	27.0	5.8µM*
C/C(CC(=O)Nc1cc(C)ccn1)=N\NC(=O)c1ccc(C)cc1	1.6%	17.5%	?	0.0	-12.1%
CCNC(=O)C1(C)CCCN(Cc2ccc(-n3ccnc3)cc2)C1 (centres undefined)	nt	nt	nt	-9.9	nt
CCc1nnc(NC(=O)CCS(=O)(=O)c2ccccc2)s1	18.4µM*	7.0%	-11.8%	4.5	14.6µM*
COc1cccc(-n2ccnc2SCC(=O)N2CCCc3ccccc32)c1	4.5%	1.8%	-12.8%	?	9.8%
Cc1ccc(SCC(=O)OCC(=O)NC(C)c2ccc(Br)cc2)cc1 (centres undefined)	-1.5%	-18.5%	3.3%	11.7	-0.1%
COc1ccccc1NS(=O)(=O)c1cccc(NC(=O)Nc2ccccc2)c1	?	-4.0%	?	-79.1*	17.0%
Cc1ccc([C@H]2C[C@@H](n3cc(COC(=O)c4ccccc4)nn3)[C@H](O)CN2C(=O)c2cccs2)cc1	nt	nt	nt	19.1	nt
Cc1ccc(S(=O)(=O)CC(=O)N2CCN(c3ccc(F)cc3)CC2)cc1	3.4%	?	30.1%	0.0	-2.6%
Cc1ccc(C)c(N(CC(=O)Nc2ccc(-c3nc4ccc(C)cc4s3)cc2)S(C)(=O)=O)c1	?	-23.7%	?	-2.3	?
SMILES	SW480 rereplic	VP16 counter	RORgamma inh	IL1B secr inh	MCF10A rerep
Cc1cccc(C2=NN(c3ccccc3)[C@@H](C(=O)N3CCOC3=O)[C@@H]2C)c1	-24.9%	6.5%	3.0%	-14.9	15.7%
Cc1nnc2sc(SCc3ccccc3)nn2c1=O	nt	7.0%	14.9%	nt	nt
CC1CCCC(C)N1CC(O)Cn1c2ccccc2c2ccccc21 (centres undefined)	8.0%	-0.2%	1.0%	-8.5	10.9%
Nc1nonc1-n1nnc(C(=O)N/N=C/c2ccco2)c1CSc1ccccc1	-7.6%	-5.3%	?	4.2	-1.8%
COc1ccccc1C(=O)Nc1nnc(-c2ccc(F)cc2)o1	-18.0%	11.2µM*	7.94µM*	0.0	-5.4%
C/C(=N\NC(=O)c1cccc(S(=O)(=O)Nc2cccc(Cl)c2)c1)c1cccs1	-0.1%	3.98µM*	5.01µM*	-4.8	?
CCOc1ncccc1C(=O)Nc1ccc(Cl)cc1	10.7%	13.7%	-1.3%	13.6	?
